The whole screen tested about 59,000 compounds, of which about 6,200 (11%) were called active. Inconclusive results (about 9%) are left out. Rule as the data show it: active = max dye-equivalent concentration above about 10 nM; inconclusive = mostly about 1.1 nM to 9.6 nM; inactive = weaker than that. What follows is part of a selection rich in actives, with near analogues and random picks from the rest.

The test is described as follows: qHTS Assay for Spectroscopic Profiling in 4-MU Spectral Region. The following applies: compound autofluorescence, 340/450 nm, 4-MU equivalents; stronger effect = higher value. In a few lines:
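Compounds in 100 mM Tris, pH 8.0, sat 15 min at room temperature before fluorescence was read at 340 nm excitation/450 nm emission; a per-plate six-point 4-MU standard curve converted signals to dye-equivalent concentration at each compound concentration.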
Turning to `CCNc1ncc2ncc(=O)n(CCc3ccccc3)c2n1`, the max dye-equivalent concentration is 75 nM (active).
To `Cc1cc(=O)oc(C)c1C(=O)NC1CC(C)(C)NC(C)(C)C1` belongs “inactive”.
To `Cn1c(CCN2CCCCCC2)nc2cc(NC(=O)Nc3ccccc3)ccc21` belongs “inactive”; to `CNc1nc(-c2ccccc2OC)nc2ccccc12`, “inactive”.
The entry for `O=C(NCCC1=CCCCC1)C1CCN(Cc2cnn(-c3ccccc3)c2-n2cccc2)CC1` is “inactive”; for `O=c1oc2c(CN3CCCCC3)c(O)ccc2c2c1CCCCC2` it is 12000 nM (active).
For `CCOC(=O)c1cc(-c2nnc(-c3cc(OC)c(OC)c(OC)c3)o2)c(C)nc1C`, the max dye-equivalent concentration is 24 nM (active).
To `O=C(CS(=O)(=O)Cc1ccccc1)NCC1CCCO1` (stereo unspecified) belongs “inactive”.
To `COc1cc(-c2noc(C3CCCN(S(=O)(=O)c4cccc(Cl)c4)C3)n2)cc(OC)c1OC` (stereo unspecified) belongs “inactive”; to `COc1ccc(C(=O)N(Cc2ccc(N(C)C)cc2)C2CCS(=O)(=O)C2)cc1` (stereo unspecified), “inactive”.
To `CCOc1cc(N2CCOCC2)c(OCC)cc1NC(=O)COc1cccc2cccnc12` belongs 16 nM (active); to `O=C(COc1cccc(-n2cnnn2)c1)NCCC1=CCCCC1`, “inactive”; to `C[C@@H]1CC[C@H]2[C@H](C)[C@H]3[C@H](C[C@H]4[C@@H]5CC=C6C[C@@H](O)CC[C@@]6(C)[C@@H]5C[C@@H](O)[C@]34C)N2C1`, “inactive”.
For the compound `CSc1nnc(-c2ccncc2)n1CCCN1CCCC1=O`, the max dye-equivalent concentration entry is “inactive”.
The entry for `NC[C@@H]1O[C@H](O[C@@H]2[C@H](O[C@@H]3O[C@H](CO)[C@@H](COC[C@H]4O[C@@H](CN)[C@@H](O)[C@@H](O)[C@@H]4N)[C@@H]3O)[C@@H](O)[C@@H](N)C[C@H]2N)[C@@H](N)[C@H](O)[C@@H]1O` is “inactive”; for `CCSC1=C(C#N)C(=O)n2c1cc1c2CCCC1` it is “inactive”.
On to `O=C(NC1CCCCC1)C1c2ccccc2C(=O)N1Cc1ccco1` (stereo unspecified), for which the max dye-equivalent concentration result is “inactive”.
On to `CC(=O)c1cccc(NC(=O)N2CCCC2C(=O)NCCC(C)C)c1` (stereo unspecified), for which the max dye-equivalent concentration result was “inactive”.
In the case of `O/N=C1\CC2(Cc3nonc31)OCCO2`, the max dye-equivalent concentration result is “inactive”.
To `O=C(Nc1ccccc1-c1nnn(CC(=O)N2CCN(c3ccccc3)CC2)n1)c1cccs1` belongs “inactive”; to `COc1ncc2nc(-c3ccc(Cl)cc3)c(=O)n(C)c2n1`, 27 nM (active).
The entry for `COc1ccc(OC)c(-n2cc3c(=O)n(C)c(=O)n(C)c3c2)c1` is “inactive”; for `COC(=O)c1cn(CC(=O)NCc2cccs2)c2ccccc12` it is “inactive”.
The entry for `COC(=O)c1ccccc1NC(=O)C1CCN(S(=O)(=O)c2cc(OC)ccc2OC)CC1` is “inactive”.
For `COc1ccc(NC(=O)c2c(C)oc3c2CCCC3)cc1`, the max dye-equivalent concentration result is “inactive”.
The entry for `Cn1c(NC(=O)c2ccco2)c(-c2ccccc2Cl)c(=O)c2ccccc21` is “inactive”.
With `Cc1ccc(OCC(=O)Nc2ccc(-c3nc4ncccc4o3)cc2)cc1`, the max dye-equivalent concentration was 25 nM (active).
With `Cc1ccc(Cc2nc(-c3cccc(C)c3)no2)cc1`, the max dye-equivalent concentration result is “inactive”.
The entry for `C[C@@H](N)[C@@H](C)Cc1ccccc1` is “inactive”.
To `CC(C)CCNC(=O)C1CCCN(S(=O)(=O)c2ccc(F)cc2)C1` (stereo unspecified) belongs “inactive”; to `CN(C)CCCn1c(N)c(C#N)c2nc(C#N)c(C#N)nc21`, 730 nM (active).
With `O=C1c2cccnc2C(Nc2ccc(S(=O)(=O)N3CCCCCC3)cc2)N1Cc1ccccc1` (stereo unspecified), the max dye-equivalent concentration result was “inactive”.
As to `COc1cc(C(=O)N(Cc2ccc(N(C)C)cc2)C2CCS(=O)(=O)C2)cc(OC)c1OC` (stereo unspecified), the max dye-equivalent concentration entry is “inactive”.
The entry for `COC(=O)C1=C(N)Oc2cc(C)oc(=O)c2C1c1cccnc1` (stereo unspecified) is “inactive”.
Take `Cc1ccc(C(=O)CS(C)(=O)=O)cc1`: the max dye-equivalent concentration is 20 nM (active).
As to `CCOC(=O)N1CC=C2C(C#N)=C(N)C(C#N)(C#N)[C@H](c3cccs3)[C@H]2C1`, the max dye-equivalent concentration was 27 nM (active).
To `COc1cc(C(=O)Nc2nccs2)cc(OC)c1OC` belongs “inactive”; to `Cc1cc(N2CCCCC2)nc2ccc(Cc3ccc4nc(N5CCCCC5)cc(C)c4c3)cc12`, 45 nM (active); to `COc1ccc(CCn2c(NCCCN3CCOCC3)nc3c2c(=O)[nH]c(=O)n3C)cc1`, “inactive”.
The entry for `O=C(NC1CC2CCCC(C1)N2C(=O)N1CCCCC1)C1CCCCC1` (stereo unspecified) is “inactive”.
The entry for `CCCOc1ccccc1-c1nc(SCCC(=O)O)n[nH]1` is “inactive”; for `CN(C)C(=O)/N=N\C(=O)N(C)C` it is “inactive”; for `Cc1c(S(=O)(=O)O)ccc(N=Nc2c(O)c(C(=O)O)cc3ccccc23)c1Cl` it is 11 nM (active).
On to `COCCNC(=O)CSc1nc2c(n1-c1ccccc1)CCCC2`, for which the max dye-equivalent concentration result was “inactive”.
The entry for `CCCC(=O)Nc1ccc2c(c1)nc1n2CCSC1` is “inactive”; for `CC(C)Cc1ccc(S(=O)(=O)N2CCN(C(=O)c3ccco3)CC2)cc1` it is “inactive”; for `Cc1ccc(CC2CC(=O)N(c3ccc4c(c3)OCCO4)C2=O)cc1` (stereo unspecified) it is “inactive”.
To `COc1ccc(C(=O)N2CCC3(CC2)CCN(c2ccccn2)CC3)cc1` belongs “inactive”; to `COc1ccc(S(=O)(=O)N2CCOCC2)cc1C(=O)Nc1nc2ccccc2s1`, 35 nM (active); to `Cc1cc(NC(=O)c2cc(-c3cccs3)on2)nn1Cc1ccc(Cl)cc1`, “inactive”.
In the case of `O=C(C1CCCO1)N1CCC(c2nc3ccccc3[nH]2)CC1` (stereo unspecified), the max dye-equivalent concentration result was “inactive”.
`Cn1c(=O)c2c(nc(N3CCCCCC3)n2CC(=O)c2ccc(Br)cc2)n(C)c1=O`: the max dye-equivalent concentration result is “inactive”.
To `CCN(C(=O)CSc1ncn[nH]1)c1cccc2ccccc12` belongs “inactive”.
To `CC12C(=O)N(n3cnnc3)C(=O)C1C1C=CC2C1` (stereo unspecified) belongs “inactive”; to `Cn1c(=O)c2c(nc(CN3CCOCC3)n2Cc2ccccc2)n(C)c1=O`, “inactive”.
With `O=C(COC(=O)C12CC3CC(CC(C3)C1)C2)NCc1ccco1`, the max dye-equivalent concentration is 23 nM (active).

The values are drawn from PubChem BioAssay AID589 (National Center for Advancing Translational Sciences (NCATS), 2007).
